We go through 40 compounds from PubChem BioAssay (NCI).

This is part of a sample that, as a whole, favours compounds with a hit. Of some 83,000 tested, about 20% had one in any assay.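 Compound tested at a single concentration for 48 hours in 96-well plates; a percent growth value below 10 was scored as active.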 Calls of active or inactive are those of the source.

The experiment has as its system SK-MEL-5 melanoma. Kind of experiment: NCI-60 one-dose screen, 48 h (100 = growth as untreated, 0 = no growth, -100 = all killed). The conditions noted are these: 10 µM unless noted.
As for `FC(F)(F)c1cc(-c2nnc3n2N=C(N2CCCC2)CS3)cc(C(F)(F)F)c1`, the growth is 80.5% (inactive).

As for `Clc1ccc(C2=NN(c3ccc(Cl)cc3)C(c3cccc(Nc4ccnc5cc(Cl)ccc45)c3)C2)cc1` (stereo not given), the growth was 92.8% (inactive).

As to `C=CCN(/C=C/CN(CC=C)CC=C)CC=C`, the growth is 109% (inactive).

On to `COc1ccc(-c2nnc3c4[nH]cnc4ncn23)c(OC)c1`, for which the growth was 49% (inactive).

For the compound `Cc1ccc(S(=O)(=O)NCCN2c3nc4ccccc4cc3Sc3cc4ccccc4nc32)cc1`, the growth was 82.7% (inactive).

For `O=C(CNC(=O)c1cccc2ccccc12)Nc1ccccc1Oc1cccc(O)c1`, the growth was 26.4% [5 µM] (inactive).

On to `COc1ccc2c(=O)c(OC)c(-c3cc(OC)c(OC)c(OC)c3)oc2c1`, for which the growth is 75.4% (inactive).

In the case of `COc1cnc2c(c1)C(=O)c1c-2n(CCCN2CCC(O)CC2)c(=O)c2cc(F)ccc12`, the growth is -98.9% (active).

`O=C(/C=C/c1c(-c2ccccc2)[nH]c2ccccc12)S(=O)(=O)c1ccccc1`: the growth is 37.4% (inactive).

As to `O=C(Nc1nc2c(C(F)(F)F)cccc2s1)c1cc(Cl)ccc1O`, the growth was -46.7% (active).

Take `CCN(CC)CCOCC[C@H]1CC[C@H]2[C@@H]3[C@H](C)Cc4cc(OS(N)(=O)=O)ccc4[C@H]3CC[C@]12C`: the growth was -90.4% (active).

Consider `NS(=O)(=O)c1ccc(N2CC(c3nc4ccccc4[nH]3)CC2=O)cc1` (stereo not given), for which the growth was 99.8% (inactive).

On to `COc1cnc2c(c1)C(=O)c1c-2n(CCCN2CCCC2)c(=O)c2cc(F)ccc12`, for which the growth is -95.9% (active).

On to `COc1ccc(-n2cnc3cc(C(=O)N4CCCCC4)ccc32)cc1`, for which the growth was 102% (inactive).

For `COc1cc(-c2n[nH]nc2-c2ccccn2)cc(OC)c1OC`, the growth is 102% (inactive).

With `COc1cc(C2=NN(C=O)C(c3cccc(Nc4ccnc5cc(Cl)ccc45)c3)C2)cc(OC)c1OC` (stereo not given), the growth was 68.1% (inactive).

As for `Cc1sc2nc(NCc3ccccc3)[nH]c(=O)c2c1C`, the growth is 45.5% (inactive).

In the case of `CC(=O)N1N=C(c2ccc(Nc3nc(NCCO)nc(NCCO)n3)cc2)CC1c1ccc(Cl)cc1` (stereo not given), the growth is 98.3% (inactive).

In the case of `COc1ccc(N2CCN(CC(=O)N3CCN(c4nnc(-c5ccc(Cl)cc5)c(-c5ccc(Cl)cc5)n4)CC3)CC2)cc1`, the growth was 38% (inactive).

As for `C1CCC(C(CC2CCCCN2)C2CCCCC2)CC1` (stereo not given), the growth was -94.3% (active).

As to `Cc1cc2c(cc1C)[n+](Cc1ccc3ccccc3c1)cn2Cc1ccc2ccccc2c1`, the growth was -99.2% (active).

`COc1ccc(Oc2ccccc2NC(=O)CNC(=O)c2cccc3ccccc23)cc1`: the growth was 10.3% [5 µM] (inactive).

For the compound `COc1cccc(N2CCN(CC(=O)N3CCN(c4nnc(-c5ccc(Cl)cc5)c(-c5ccc(Cl)cc5)n4)CC3)CC2)c1`, the growth was 48.4% (inactive).

Turning to `CC(=O)N1N=C(c2ccc3c(c2)OCO3)CC1c1c(C)nn(-c2ccccc2)c1N(C)Cc1ccccc1` (stereo not given), the growth was 79.8% (inactive).

For `COc1ccc(C(=O)/C=C/c2cccc(Nc3ccnc4cc(Cl)ccc34)c2)cc1`, the growth is 7.89% (active).

As to `COc1cc(C2CC(C3C(=O)N(C)C(=O)N(C)C3=O)=NN2c2cc(Cl)cc(Cl)c2)cc(OC)c1OC` (stereo not given), the growth is 91.3% (inactive).

Turning to `O=C1NC(=O)/C(=C\c2ccco2)S1`, the growth was 99.9% (inactive).

As to `COc1ccc2nc(-c3ccc(Cl)cc3)cc(-c3nnc(SCC(=O)Nc4ccc(C(C)=O)cc4)n3-c3ccccc3)c2c1`, the growth was 103% (inactive).

As to `O=C(CNC(=O)c1cccc2ccccc12)Nc1ccccc1Cc1ccccc1`, the growth was 34.4% [5 µM] (inactive).

On to `CCCCc1n(Cc2ccc3ccccc3c2)cc[n+]1Cc1ccc2ccccc2c1`, for which the growth was -97.8% (active).

Turning to `COc1cc(C2CC(C3C(=O)N(C)C(=O)N(C)C3=O)=NN2C=O)cc(OC)c1OC` (stereo not given), the growth is 113% (inactive).

For the compound `Nc1ncnc2c1CN(Cc1ccccc1)CC2`, the growth is 109% (inactive).

For the compound `CCOC(=O)c1sc(NC(=O)COc2cccc(/C=C3\Cc4ccc(Cl)cc4C3=O)c2)nc1C`, the growth is 97.4% (inactive).

For `COC(=O)[C@H](CCCCNC(=O)OCc1ccccc1)NC(=O)[C@@H](NC(=O)Nc1cc(C(F)(F)F)cc(C(F)(F)F)c1)C(C)C`, the growth was -43.4% [100 µM] (active).

Regarding `CCN(CC)c1ccc(C(=C2C=CC(=[N+](CC)Cc3cccc(S(=O)(=O)O)c3)C=C2)c2ccc(N(CC)Cc3cccc(S(=O)(=O)O)c3)cc2)cc1`, the growth was 54% (inactive).

For the compound `O=C(CNC(=O)c1cccc2ccccc12)Nc1ccccc1Oc1ccc(O)cc1`, the growth is 27.7% [5 µM] (inactive).

In the case of `COc1cc(C(=O)/C=C/c2cccc(Nc3ccnc4cc(Cl)ccc34)c2)cc(OC)c1OC`, the growth is -45.5% (active).

For the compound `CN1C(=O)C(C2=NN(C=O)C(c3ccc(F)cc3)C2)C(=O)N(C)C1=O` (stereo not given), the growth was 102% (inactive).

As for `O=CN1N=C(c2ccc(Nc3ccnc4cc(Cl)ccc34)cc2)CC1c1ccc(Cl)cc1` (stereo not given), the growth is -27.4% (active).

Consider `COc1cccc(-c2nc3cc(NC(=O)c4ccc(Cl)c(C#N)c4)ccc3o2)c1`, for which the growth is 5.38% (active).
